Compounds with a hit are over-represented: about 19% of the library has one in this group of screens.
TDP1 cell CPT: growth inhibition of DT40 Tdp1-/-;hTDP1 cells with camptothecin (screen for TDP1 inhibitors) | chicken DT40 Tdp1-/-;hTDP1 cells + 20 nM CPT, ATP luminescence, 48 h | Potency, µM (top dose mostly 46.2 µM), without a hit: top-dose activity change, negative = growth inhibition, hits mostly inhibitors | 420,000 compounds, 12% hits; also: potency is read from the fitted curve at half-maximal effect; nearly all actives have a fitted effect of over 55% in size
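Chicken DT40 Tdp1-/- cells complemented with human TDP1, 400 cells/well, exposed to compounds plus 20 nM camptothecin for at least 48 h at 37 C; viability read as ATP content by CellTiter-Glo luminescence.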
Giardia kill: Giardia lamblia killing; Giardia lamblia trophozoite viability; activity change, % at 7.66 µM, hits read low; 340,000 compounds, 0.15% hits; AID 540267; in the data active = activity change below about -80%; inconclusive = between about -30% and that limit;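 also: parasites exposed to compound for two days anaerobically before the ATP read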
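Giardia trophozoites, 100 cells per well, were exposed to compounds for 48 hrs at 37 deg C under anaerobic conditions; viability was then read as ATP content by bioluminescence after 15-30 min at room temperature.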
IL1B secr inh: inhibitors of inflammasome signaling (IL-1 beta secretion); 360,000 compounds, 4.7% hits; THP-1 LPS/ATP IL-1B secretion, AlphaLISA, 16 h; stronger effect = lower value; activity change, % at 57.5 µM; in the data active = activity change below about -50%; inconclusive = mostly about -30% to -49%
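Secreted IL-1B measured by AlphaLISA bead assay after 16 h compound exposure of THP-1 cells; compounds (final up to 57.5 uM) added 1 h before LPS (250 ng/mL) and ATP (1.25 mM) stimulation; lower signal means less secretion.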
ELG1 DNA repair: inhibitors of ELG1-dependent DNA repair in HEK293T cells; HEK293T ELG1-luciferase reporter, luminescence, 16 h; DNA damage induced by 5-fluorouridine; Potency, µM (doses to about 46.1 µM), inactives show at the top dose activity change, negative = inhibition, most hits filed as inhibitors; 330,000 compounds, 2.3% hits; also: potency is read from the fitted curve at half-maximal effect; nearly all actives have a fitted effect of over 55% in size
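HEK293T cells expressing luciferase-tagged ELG1 (2,000/well) received 5-Fluorouridine plus compound or DMSO for 16 hr at 37 °C. Luciferase was read by ONE-Glo luminescence after 30 min at room temperature.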
DT40 TDP1 no CPT: qHTS for Inhibitors of human tyrosyl-DNA phosphodiesterase 1 (TDP1): qHTS in cells in absence of CPT; DT40 Tdp1-/- hTDP1 cells, no CPT, ATP luminescence, 48 h; Potency, µM (series often up to 46.2 µM), for inactives: top-dose activity change, negative = growth inhibition, usual class: inhibitors; 420,000 compounds, 15% hits; also: potency is read from the fitted curve at half-maximal effect; nearly all actives have a fitted effect of over 55% in size
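No-CPT arm: Tdp1-/-;hTDP1 DT40 cells (400/well) plus compounds, incubated ≥48 hr at 37 °C. Readout CellTiter-Glo luminescence.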
TDP1 block: blocks human tyrosyl-DNA phosphodiesterase 1. Q9NUW8. recombinant TDP1, AlphaScreen DNA substrate cleavage. 350,000 compounds, 0.28% hits. AID 485290. Potency, µM (highest dose often 130 µM), inactives show top-dose activity change, negative = inhibition, usual class: inhibitors; also: potency is read from the fitted curve at half-maximal effect; nearly all actives have a fitted effect of over 40% in size
Target sequence (Q9NUW8 whole entry, looked up): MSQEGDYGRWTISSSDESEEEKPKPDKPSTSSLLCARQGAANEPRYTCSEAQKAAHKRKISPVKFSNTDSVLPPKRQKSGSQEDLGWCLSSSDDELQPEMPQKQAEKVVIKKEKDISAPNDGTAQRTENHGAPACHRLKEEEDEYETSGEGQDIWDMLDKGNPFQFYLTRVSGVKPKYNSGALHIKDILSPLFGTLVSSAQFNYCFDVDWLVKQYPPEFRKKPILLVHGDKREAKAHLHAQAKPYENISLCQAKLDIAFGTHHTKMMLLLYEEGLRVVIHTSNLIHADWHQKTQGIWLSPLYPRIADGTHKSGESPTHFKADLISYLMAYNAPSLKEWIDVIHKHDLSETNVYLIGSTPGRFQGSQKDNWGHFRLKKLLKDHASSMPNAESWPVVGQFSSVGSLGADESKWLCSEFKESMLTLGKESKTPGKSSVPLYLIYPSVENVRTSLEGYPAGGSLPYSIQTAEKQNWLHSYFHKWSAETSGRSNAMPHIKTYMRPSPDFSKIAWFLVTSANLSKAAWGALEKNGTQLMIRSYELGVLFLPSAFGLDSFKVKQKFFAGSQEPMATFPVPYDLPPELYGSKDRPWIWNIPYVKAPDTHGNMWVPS
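Steps: enzyme plus compound, 15 min RT; add biotin/phosphotyrosine-FITC oligonucleotide (15 nM final), react 5 min; add donor/acceptor beads (10 ug/ml final), 10 min; read AlphaScreen. Tdp1 at 1 nM final.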
An asterisk follows results filed as active; [ ] = another dose, or the depositor's remark. Unless noted, calls follow the shape of the dose curve; as a rule, active = well fitted curve in the direction sought with a large enough effect; inconclusive = small, poorly fitted or top-dose-only effect, or another doubt; inactive = no such curve, though single readings can be large; an effect the other way counts as inactive or inconclusive. % is scaled to controls: 0 for no effect and ±100 for the full control effect.

Screening CCOc1ccc(S(=O)(=O)N2CCN(c3ccccc3F)CC2)c2cccnc12 returned TDP1 cell CPT 21µM*, Giardia kill 0, IL1B secr inh 0, ELG1 DNA repair -16%, DT40 TDP1 no CPT 16µM* and TDP1 block 6%.
`CCCCc1ccc(C(=O)Nc2ccc3nc(N(CC)CC)cc(C)c3c2)cc1` gave TDP1 cell CPT inconclusive, DT40 TDP1 no CPT 18µM* and TDP1 block -3%.
Screening Cc1ccc(Cl)cc1NC(=O)C1CCN(c2nc3ccccc3n3cccc23)CC1 returned TDP1 cell CPT inconclusive, DT40 TDP1 no CPT 16µM* and TDP1 block 1%.
`CC(=O)S[C@@H]1CC2=CC(=O)CC[C@]2(C)[C@H]2CC[C@@]3(C)[C@@H](CC[C@@]34CCC(=O)O4)[C@H]12` gave TDP1 cell CPT 7.3µM*, Giardia kill -1, IL1B secr inh -56* and DT40 TDP1 no CPT 5.8µM*.
`CCOC(=O)c1cc(-c2ccccc2)n(CC(=O)N(C)c2ccc(OC)cc2)c1C` gave TDP1 cell CPT inconclusive, DT40 TDP1 no CPT 23µM* and TDP1 block 7%.
`COc1ccccc1N1CCN(C[C@@H](C(=O)NC(C)(C)C)c2ccccc2)CC1` gave TDP1 cell CPT -35%, DT40 TDP1 no CPT inconclusive and TDP1 block -12%[56.1 µM].
Screening COc1ccc(OC)c(NC(=O)CC2SC(=Nc3ccccc3)N(CCc3ccccn3)C2=O)c1 (stereo not given) returned TDP1 cell CPT 23µM*, Giardia kill 36, IL1B secr inh inconclusive, ELG1 DNA repair inconclusive, DT40 TDP1 no CPT inconclusive and TDP1 block 5%.
For CCC/C=C1/CCCOC(C(=O)NCc2ccc(C)o2)(C(F)(F)F)C1 (stereo not given) the results were TDP1 cell CPT 7.3µM*, Giardia kill 19, IL1B secr inh -63*, ELG1 DNA repair 0%, DT40 TDP1 no CPT 10µM* and TDP1 block 5%.
Cn1c(SCc2cc(=O)c3cc(Cl)ccc3[nH]2)nnc1-c1ccccc1 was read as TDP1 cell CPT 13µM*, DT40 TDP1 no CPT 21µM* and TDP1 block 5%.
COc1ccccc1NC(=O)Nc1nc(C(N)C(C)C)cs1 (stereo not given) was read as TDP1 cell CPT inconclusive, IL1B secr inh -27 and DT40 TDP1 no CPT 21µM*.
Screening CC(C)CNc1ncnc2nc[nH]c12 returned TDP1 cell CPT -7% and DT40 TDP1 no CPT inconclusive.
`COc1ccc(OCc2nn3c(-c4ccco4)nnc3s2)cc1` gave TDP1 cell CPT inconclusive, Giardia kill 28, IL1B secr inh -5, ELG1 DNA repair -9%, DT40 TDP1 no CPT inconclusive and TDP1 block -9%.
`O=C(COc1ccccc1[N+](=O)[O-])N/N=C/c1ccc(O)c([N+](=O)[O-])c1` gave TDP1 cell CPT inconclusive, Giardia kill -18, IL1B secr inh 28, ELG1 DNA repair inconclusive, DT40 TDP1 no CPT -15% and TDP1 block 9%.
Screening O=C(CSc1nnc(CNC(=O)c2ccco2)o1)Nc1cccc(Cl)c1 returned TDP1 cell CPT 7%, Giardia kill -4, IL1B secr inh 0, ELG1 DNA repair 6%, DT40 TDP1 no CPT 3% and TDP1 block 2%.
COc1ccccc1C(=O)N/C(=C\c1cn(C)c2ccccc12)C(=O)N1CCCC1 was read as TDP1 cell CPT inconclusive, Giardia kill 8, IL1B secr inh 0, ELG1 DNA repair 14%, DT40 TDP1 no CPT -10% and TDP1 block 5%.
Screening Cc1cc(C)c(S(=O)(=O)N2CCCCC2)c(C)c1N(C)S(=O)(=O)c1ccc(Cl)cc1 returned TDP1 cell CPT inconclusive, Giardia kill 18, IL1B secr inh -6, ELG1 DNA repair -27%, DT40 TDP1 no CPT inconclusive and TDP1 block 2%.
